The first assay concerns the target LASP1. Kind of assay: pooled miR-30 sensor sort-seq; sequence = guide strand. Conditions: shRNA.
Sequence TACGCTGAAACCTTTGCCCTTG gave a sensor-assay potency score (higher = more potent) of 0.0341.
On the same count and under the same terms, next, TTGCAGTAGGGCTTCTTCTCGT: -0.401; TTATATTACTGATCTGGTCCTG: 0.57; TTGTAGCGCACCTGACTCTGGA: -0.666.
Same read-out and setting: next, TTCATGTTCAGTGTCATCTTGC: 0.197; TTTTATATTACTGATCTGGTCC: -0.194; ATGTTCAGTGTCATCTTGCAGG: -1.2.
Still for that read-out and setting: next, TATATTACTGATCTGGTCCTGG: 0.21.
Turning to TTCAGTGTCATCTTGCAGGTCT, the sensor-assay potency score (higher = more potent) was found to be 0.744.
The sequence TATTTTATATTACTGATCTGGT gave a sensor-assay potency score (higher = more potent) of -0.425.
The same measure, in the same setting: next, TACACGATCTTGCCGCACCGGG: -1.34; TTTATGCCAGAACTTATCCAGA: -1.03.

The target in the next assay is LASS1. The description is as above. The following applies: shRNA.
The sequence TAGTCGGTGCCAAACAGCAGGT showed a sensor-assay potency score (higher = more potent) of -1.18.
On the same count and under the same terms, next, TATAGCGTAGCGTAGATGGAGT: -0.396; TTGAAGAAGAAGTAGAAGGGGA: 0.612; AAACTTCCAAGCGCTCTCGGGC: -0.904.
On the same count and under the same terms, next, TGTCCATGTATAGCGTAGCGTA: -1.61; TCGTAGAAGACAGATGGTGGGT: -0.363.
On the same count and under the same terms, next, TAGCGTAGCGTAGATGGAGTGG: -0.207.
Sequence TAGAGGCGGAACCAGAACCAGC gave a sensor-assay potency score (higher = more potent) of -1.74.
Same read-out and setting: next, TAGAAGAGAAACTTCCAAGCGC: 0.296.
TGGAGCAGCATGACCACCGAGT came in with a sensor-assay potency score (higher = more potent) of -1.27.
Still for that read-out and setting: next, TTGAAGTAAATGTTGAGCTTGG: 0.853; TAGGCACTGTAGCTCCAGCTGC: -1.01.

Another assay concerns the target LCE2C. The assay is described as above. Conditions: shRNA.
In turn, CACAGCAAGAAGAGACTGCAGG showed a sensor-assay potency score (higher = more potent) of -2.53.
On the same count and under the same terms, next, AGACTGCAGGGAAACATGGAGC: -2.06.
On the same count and under the same terms, next, ACACTTGGGAGGACACTTGGGA: 0.0104; CTGCAGGGAAACATGGAGCTGG: -1.34.
The same measure, in the same setting: next, TTCACTCTCACAGCAGTCGGGG: -0.831; AGCAAGAAGAGACTGCAGGGAA: -0.624; TCAGGGAGCAGCCACCAGCCCC: -1.78.
TCACTCTCACAGCAGTCGGGGC yielded a sensor-assay potency score (higher = more potent) of -1.13.
On the same count and under the same terms, next, TGGTGGCTCAGGGAGCAGCCAC: -2.45.

For the next assay, the target named is LCN1. The description is as above. The following applies: shRNA.
Regarding TGACACATCCTGAATCTCCTCG, the sensor-assay potency score (higher = more potent) amounted to 1.02.
On the same count and under the same terms, next, TTGTTCTTGGGGTCTCTGCCCA: -0.515; TCCTGAATCTCCTCGTCTGAGG: -2.03; ATCCTGAATCTCCTCGTCTGAG: -1.24.
In turn, ATGCTCTCCGTGCTGAGTCCGC showed a sensor-assay potency score (higher = more potent) of -1.5.

Source of the values: the OligoGym collection.
Note: reference of the scale not given here.
